# Experimental data: PubChem BioAssay (NCI)
# The panel holds about 83,000 compounds, 20% with a hit somewhere; the sample as a whole holds those more often.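 Each cell line was grown in a 96-well plate and treated with one concentration of compound for 48 hours. Values below 10 were considered active.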 Unmarked numbers belong to inactive results. Activity calls are given as the source filed them.
# Experiments:
# Experiment in all cases: NCI-60 one-dose screen, 48 h (100 = growth as untreated, 0 = no growth, -100 = all killed)
# [1] = test system: SR leukemia; conditions: 10 µM unless noted
# [2] = test system: RPMI-8226 leukemia; conditions: 10 µM
# [3] = test system: OVCAR-8 ovarian; conditions: 10 µM unless noted
# [4] = test system: OVCAR-5 ovarian; conditions: 10 µM unless noted
# [5] = test system: OVCAR-4 ovarian; conditions: 10 µM unless noted
# [6] = test system: SK-OV-3 ovarian; conditions: 10 µM
# [7] = test system: IGROV1 ovarian; conditions: 10 µM unless noted
# [8] = test system: OVCAR-3 ovarian; conditions: 10 µM unless noted
# [9] = test system: T-47D breast; conditions: 10 µM
# [10] = test system: BT-549 breast; conditions: 10 µM unless noted
# [11] = test system: MDA-MB-435 melanoma; conditions: 10 µM unless noted
# [12] = test system: SW-620 colon; conditions: 10 µM unless noted
# [13] = test system: MCF7 breast; conditions: 10 µM unless noted
# [14] = test system: HCT-116 colon; conditions: 10 µM unless noted
# [15] = test system: KM12 colon; conditions: 10 µM unless noted
# [16] = test system: HS 578T breast; conditions: 10 µM unless noted
# [17] = test system: NCI/ADR-RES ovarian; conditions: 10 µM unless noted
# [18] = test system: HCC-2998 colon; conditions: 10 µM unless noted
Structure (SMILES),growth [1],growth [2],growth [3],growth [4],growth [5],growth [6],growth [7],growth [8],growth [9],growth [10],growth [11],growth [12],growth [13],growth [14],growth [15],growth [16],growth [17],growth [18]
COc1ccc(-c2nn(-c3ccc(NC(=O)c4ccc(Cl)c(Cl)c4)cc3)cc2-c2ccncc2)cc1Cl,27.4%,-35.4% (active),63.8%,60.9%,79.5%,65.6%,61.9%,56.7%,64.9%,42.8%,54.3%,32.1%,31.5%,23.2%,5.24% (active),–,–,–
OB(O)c1ccccc1,88%,102%,105%,108%,115%,–,114%,114%,–,96.2%,109%,108%,111%,108%,107%,102%,104%,109%
Cc1nc2ccc(Cl)cc2n1C,96.7%,97.4%,101%,103%,114%,–,106%,109%,–,103%,109%,108%,102%,109%,104%,99.6%,112%,111%
C[C@]1(CO)C[C@@H](O)C[C@]2(C)[C@@H]1CC[C@@]13C[C@@H]4[C@@H](C[C@H]12)[C@]4(C)C3,118%,114%,105%,97.6%,104%,–,106%,113%,–,98.8%,99.5%,101%,102%,89.3%,109%,102%,105%,119%
CSC1=CC(=O)c2ccccc2C1=O,-33.5% (active),44%,46.8%,103%,-34.7% (active),–,-75.7% (active),-96.2% (active),–,92.3%,89.4%,-55.2% (active),93.2%,-57% (active),71.9%,81.4%,74%,107%
COc1ccc(/C=C/C(=O)N2CCC(O)CC2)cc1OC1CCCC1,108%,107%,96.5%,104%,101%,–,104%,111%,–,117%,103%,106%,95.4%,106%,105%,96.1%,106%,111%
Brc1ccc(Br)nn1,-25.8% (active),-19.7% (active),-34.1% (active),-58.6% (active),26%,–,-77.8% (active),-97.7% (active),–,-69.7% (active),-96.3% (active),-100% (active),-72.4% (active),-97.3% (active),-50.7% (active),-0.414% (active),-32.5% (active),-53.5% (active)
COc1ccc(/C=C2\SC(=O)N(CN3CCN(c4cc5c(cc4F)c(=O)c(C(=O)O)cn5C4CC4)CC3)C2=O)cc1,102%,99.9%,98.5%,108%,104%,–,113%,110%,–,86.4%,98%,99.8%,95.2%,85.7%,103%,108%,103%,104%
COc1ccc(/C=N/NC(=O)c2cnn(CC(O)Cc3ccccc3)c2N)cc1OC1CCCC1 (stereo not drawn),88.7%,55.4%,78.6%,102%,75.8%,–,105%,102%,–,75.7%,100%,98.9%,83.7%,90.4%,35.2%,79%,88.3%,116%
CCCCCCCC/C=C\CCCCCCCCOc1cccc(CC(=O)NCC[N+](C)(C)C)c1,59%,61.9%,85.9%,51.8%,88.6%,–,3.34% (active),99.4%,–,74.4%,91.5%,96.5%,90.8%,75.2%,57.8%,78.4%,103%,66.1%
CCCCCCCCCCCCCCCC[N+]1(C)CCOCC1,-29.4% (active),-33.9% (active),16.1%,13.8%,20.7%,–,-43.1% (active),-5.72% (active),–,15.1%,26.9%,6.63% (active),61.6%,18.2%,–,16%,–,13.9%
Cc1cc(C)c(S(=O)O)c(C)c1,102%,102%,115%,114%,111%,–,129%,120%,–,104%,103%,103%,109%,109%,112%,104%,97%,110%
O=C1/C(=C/c2ccc([N+](=O)[O-])cc2)Oc2ccc(O)cc21,43%,34%,90.7%,-9.84% (active),39.7%,–,18%,16.7%,–,96.5%,95%,25.9%,3.33% (active),9.15% (active),102%,97.2%,89%,46%
CCCCCCCC/C=C\CCCCCCCCOc1cccc(CC(=O)NCC[N+]2(C)CCOCC2)c1,55.7%,96.4%,93.8%,65.5%,90.3%,–,0.48% (active),98.7%,–,98.8%,94%,–,83.8%,78.5%,64.1%,80.9%,112%,80.6%
COc1ccccc1/C=C/C(=O)/C=C/c1ccccc1O,-61.2% (active),-53.7% (active),2.91% (active),-35% (active),–,88.9%,5.17% (active),-40.9% (active),-37.2% (active),-34.1% (active),-36.3% (active),-80.3% (active),-18.6% (active),-93.2% (active),-93.9% (active),-40.9% (active),-19.4% (active),4.04% (active)
O=C(N/N=C/c1ccc(OC(F)F)c(OC2CCCC2)c1)c1cnn2c1NC(c1ccccc1)C2 (stereo not drawn),37.4%,73.9%,90.4%,93.7%,61.3%,–,83.4%,78.9%,–,73.4%,18%,78.4%,69.2%,67.4%,54.8%,69.2%,72.8%,111%
CCCCC1COc2cccc3c(SCC(=O)N(C)c4cccc5ccccc45)cc[n+]1c23 (stereo not drawn),96.1%,89.5%,102%,112%,99%,–,111%,107%,–,102%,103%,–,91.7%,82.5%,112%,108%,104%,90.3%
COc1ccc(/C=N/NC(=O)c2cnn3c2NC(c2ccccc2)C3)cc1OC1CCCC1 (stereo not drawn),47.2%,79%,85%,101%,76.5%,–,101%,106%,–,93.3%,61.7%,97.5%,86.2%,82%,81.3%,88%,92.7%,110%
O=C1Nc2ccc(Cl)cc2/C1=N/N=C(c1ccccc1)c1ccccc1,101%,92.9%,96%,96.2%,85.8%,–,77.4%,105%,–,100%,99.8%,–,100%,97.9%,–,97.3%,98%,102%
